ChEMBL document CHEMBL3988442, “University of Dundee, Small-Polar-MMV Screening Library” (2021)
For some assays here: Entries with a potency or affinity are not part of this list.

Assays:
Parameters in all cases: scale not given: direction of the effect not stated beside the values
[1] = target: Protein translocase subunit SecA (Escherichia coli (strain K12)) (UniProt P10408); test: Assay to Identify E. coli SecA ATPase Inhibitors; assay type: functional; settings: 30 µM
[2] = target: T1, Ubiquitin-activating enzyme e1, putative (Leishmania donovani (strain BPK282A1)) (UniProt E9BSI1); test: Leishmania donovani Ubiquitin Activating Enzyme (LdE1); assay type: functional; settings: 30 µM
T1 sequence (whole entry): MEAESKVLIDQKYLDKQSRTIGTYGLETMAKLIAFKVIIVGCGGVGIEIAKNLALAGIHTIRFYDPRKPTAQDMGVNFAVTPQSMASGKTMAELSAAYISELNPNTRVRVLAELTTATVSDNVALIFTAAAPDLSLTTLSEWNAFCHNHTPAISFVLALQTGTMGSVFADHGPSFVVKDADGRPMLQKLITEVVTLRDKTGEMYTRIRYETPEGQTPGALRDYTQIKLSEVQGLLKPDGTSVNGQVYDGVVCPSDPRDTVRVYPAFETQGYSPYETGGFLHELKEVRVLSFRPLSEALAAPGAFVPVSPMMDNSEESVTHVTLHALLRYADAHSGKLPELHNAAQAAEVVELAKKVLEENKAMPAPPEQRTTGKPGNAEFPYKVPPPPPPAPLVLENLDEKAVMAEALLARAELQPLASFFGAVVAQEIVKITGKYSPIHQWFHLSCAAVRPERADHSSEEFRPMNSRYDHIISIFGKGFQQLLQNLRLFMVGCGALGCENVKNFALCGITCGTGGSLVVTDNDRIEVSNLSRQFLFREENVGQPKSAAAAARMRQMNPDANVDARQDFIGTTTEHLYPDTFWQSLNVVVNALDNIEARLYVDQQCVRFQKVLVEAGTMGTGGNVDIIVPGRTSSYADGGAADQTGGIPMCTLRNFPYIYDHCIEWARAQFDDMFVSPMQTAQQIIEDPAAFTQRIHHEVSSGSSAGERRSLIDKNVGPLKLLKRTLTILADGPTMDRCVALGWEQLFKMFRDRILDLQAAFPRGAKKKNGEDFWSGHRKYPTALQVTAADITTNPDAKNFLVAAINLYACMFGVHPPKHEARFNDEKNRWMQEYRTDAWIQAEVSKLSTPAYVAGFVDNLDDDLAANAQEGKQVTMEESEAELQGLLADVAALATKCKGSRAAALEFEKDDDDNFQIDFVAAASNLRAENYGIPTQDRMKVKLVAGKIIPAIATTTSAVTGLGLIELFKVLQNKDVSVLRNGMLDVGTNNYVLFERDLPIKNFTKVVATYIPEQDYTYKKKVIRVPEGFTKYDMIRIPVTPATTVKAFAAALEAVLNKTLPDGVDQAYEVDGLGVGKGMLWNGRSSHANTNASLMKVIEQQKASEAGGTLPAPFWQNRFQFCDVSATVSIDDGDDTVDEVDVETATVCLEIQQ

[3] = target: AMP-activated protein kinase, AMPK (Homo sapiens) (UniProt P54646+O43741+P54619+Q9UGJ0+Q9Y478+Q13131+Q9UGI9); test: AMP-dependent Kinase enzyme assay. An in vitro enzyme assay that detects ADP turnover that is directly proportional to AMPK activity. This uses naive AMPK that is activated during the assay with MK-8722; assay type: functional; settings: 30 µM
[4] = target: Sialic acid-binding Ig-like lectin 9 (Homo sapiens) (UniProt Q9Y336); test: Hs-Siglec9 ALPHAscreen SOP 20170721; settings: 10 µM
Sialic acid-binding Ig-like lectin 9 (Homo sapiens), sequence (Q9Y336 whole entry): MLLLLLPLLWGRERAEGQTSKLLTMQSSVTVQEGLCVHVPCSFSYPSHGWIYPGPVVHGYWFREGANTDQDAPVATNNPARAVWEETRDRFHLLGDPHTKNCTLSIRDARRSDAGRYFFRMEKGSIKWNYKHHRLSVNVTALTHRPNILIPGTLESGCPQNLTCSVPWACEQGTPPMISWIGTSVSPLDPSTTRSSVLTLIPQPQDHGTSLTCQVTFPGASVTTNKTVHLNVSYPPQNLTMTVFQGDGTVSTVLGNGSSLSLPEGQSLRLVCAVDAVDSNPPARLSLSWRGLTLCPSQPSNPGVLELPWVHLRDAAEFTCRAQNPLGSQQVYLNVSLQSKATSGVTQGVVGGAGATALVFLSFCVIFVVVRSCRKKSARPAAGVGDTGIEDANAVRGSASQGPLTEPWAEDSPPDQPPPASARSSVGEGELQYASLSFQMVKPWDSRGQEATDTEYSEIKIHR

Trypanosoma cruzi = test: Trypanosoma cruzi phosphomannomutase and mannose-1-phosphate guanylyltransferase assay; assay type: functional; settings: 10 µM
[5] = target: T2, Arginase-2, mitochondrial (Homo sapiens) (UniProt P78540); test: in vitro enzyme assay to detect the production of urea directly proportional to the activity of Arginase II; assay type: functional; settings: 33.3 µM; also: in the data most compounds retested in dose-response had high values
T2 sequence (whole entry): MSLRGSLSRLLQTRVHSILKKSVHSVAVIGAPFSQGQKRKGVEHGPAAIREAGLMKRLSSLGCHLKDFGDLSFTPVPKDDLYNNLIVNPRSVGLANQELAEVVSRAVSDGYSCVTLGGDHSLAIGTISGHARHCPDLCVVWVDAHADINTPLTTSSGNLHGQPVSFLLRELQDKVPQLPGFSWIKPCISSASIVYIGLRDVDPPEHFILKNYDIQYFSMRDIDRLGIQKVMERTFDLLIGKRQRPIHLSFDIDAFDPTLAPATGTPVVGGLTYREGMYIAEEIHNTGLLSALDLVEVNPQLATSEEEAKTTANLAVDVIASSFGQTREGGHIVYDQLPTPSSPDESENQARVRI

[6] = target: T3, Proteasome subunit beta (Trypanosoma cruzi) (UniProt O96673); test: Trypanosoma cruzi proteasome chymotrypsin-like activity (TcProtChymo) assay.; also: in the data most compounds retested in dose-response had high values; assay type: functional; settings: 9.37 µM
T3 sequence (whole entry): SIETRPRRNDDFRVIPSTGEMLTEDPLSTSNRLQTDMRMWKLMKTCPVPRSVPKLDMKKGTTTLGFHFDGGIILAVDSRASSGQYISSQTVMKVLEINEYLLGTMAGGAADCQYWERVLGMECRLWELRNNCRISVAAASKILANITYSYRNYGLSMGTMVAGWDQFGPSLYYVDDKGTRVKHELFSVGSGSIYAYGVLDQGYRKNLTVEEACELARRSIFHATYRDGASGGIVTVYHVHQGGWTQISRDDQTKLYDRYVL

Homo sapiens = species on record: Homo sapiens; test: To identify inhibition of the IFN signalling (Jak-Stat) pathway via expression of an eGFP reporter gene under the control of an IFN-stimulated response element (ISRE) containing MxA promoter.; assay type: functional; settings: 30 µM
[7] = target: T4, Tyrosyl-tRNA synthetase, putative (Trypanosoma cruzi (strain CL Brener)) (UniProt Q4DSP6); test: Trypanosoma cruzi tyrosyl tRNA synthetase (TcYRS) _High Tyrosine SOP; assay type: functional; settings: 30 µM; also: in the data most compounds retested in dose-response had high values
T4 sequence (whole entry): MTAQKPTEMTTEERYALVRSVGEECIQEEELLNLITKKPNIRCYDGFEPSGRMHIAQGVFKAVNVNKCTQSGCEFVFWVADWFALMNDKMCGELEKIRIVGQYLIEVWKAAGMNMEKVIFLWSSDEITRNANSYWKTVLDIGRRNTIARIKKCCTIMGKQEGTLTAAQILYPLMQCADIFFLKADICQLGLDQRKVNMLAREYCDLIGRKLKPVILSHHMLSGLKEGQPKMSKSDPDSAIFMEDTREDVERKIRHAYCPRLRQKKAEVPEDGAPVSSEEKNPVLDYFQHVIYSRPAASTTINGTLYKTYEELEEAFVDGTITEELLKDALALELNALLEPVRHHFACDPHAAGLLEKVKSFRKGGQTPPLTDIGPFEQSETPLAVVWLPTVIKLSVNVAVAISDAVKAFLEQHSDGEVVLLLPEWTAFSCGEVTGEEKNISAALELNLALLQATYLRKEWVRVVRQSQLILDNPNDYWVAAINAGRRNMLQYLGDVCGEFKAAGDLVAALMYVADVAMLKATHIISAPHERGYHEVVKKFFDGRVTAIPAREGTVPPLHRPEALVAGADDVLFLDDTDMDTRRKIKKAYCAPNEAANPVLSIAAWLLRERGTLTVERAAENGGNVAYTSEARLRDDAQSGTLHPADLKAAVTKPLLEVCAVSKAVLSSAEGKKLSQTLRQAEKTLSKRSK

[8] = target: T4, Tyrosyl-tRNA synthetase, putative (Trypanosoma cruzi (strain CL Brener)); test: Trypanosoma cruzi tyrosyl tRNA synthetase (TcYRS) SOP; assay type: functional; settings: 30 µM
[9] = target: Chromo domain-containing protein 1 (Saccharomyces cerevisiae (strain ATCC 204508 / S288c) (Baker's yeast)) (UniProt P32657); test: ScCHD-1 Enzyme Inhibition Assay; assay type: functional; settings: 30 µM; also: in the data most compounds retested in dose-response had high values
Chromo domain-containing protein 1 (Saccharomyces cerevisiae (strain ATCC 204508 / S288c) (Baker's yeast)), sequence (P32657 whole entry, the tested form may be a part): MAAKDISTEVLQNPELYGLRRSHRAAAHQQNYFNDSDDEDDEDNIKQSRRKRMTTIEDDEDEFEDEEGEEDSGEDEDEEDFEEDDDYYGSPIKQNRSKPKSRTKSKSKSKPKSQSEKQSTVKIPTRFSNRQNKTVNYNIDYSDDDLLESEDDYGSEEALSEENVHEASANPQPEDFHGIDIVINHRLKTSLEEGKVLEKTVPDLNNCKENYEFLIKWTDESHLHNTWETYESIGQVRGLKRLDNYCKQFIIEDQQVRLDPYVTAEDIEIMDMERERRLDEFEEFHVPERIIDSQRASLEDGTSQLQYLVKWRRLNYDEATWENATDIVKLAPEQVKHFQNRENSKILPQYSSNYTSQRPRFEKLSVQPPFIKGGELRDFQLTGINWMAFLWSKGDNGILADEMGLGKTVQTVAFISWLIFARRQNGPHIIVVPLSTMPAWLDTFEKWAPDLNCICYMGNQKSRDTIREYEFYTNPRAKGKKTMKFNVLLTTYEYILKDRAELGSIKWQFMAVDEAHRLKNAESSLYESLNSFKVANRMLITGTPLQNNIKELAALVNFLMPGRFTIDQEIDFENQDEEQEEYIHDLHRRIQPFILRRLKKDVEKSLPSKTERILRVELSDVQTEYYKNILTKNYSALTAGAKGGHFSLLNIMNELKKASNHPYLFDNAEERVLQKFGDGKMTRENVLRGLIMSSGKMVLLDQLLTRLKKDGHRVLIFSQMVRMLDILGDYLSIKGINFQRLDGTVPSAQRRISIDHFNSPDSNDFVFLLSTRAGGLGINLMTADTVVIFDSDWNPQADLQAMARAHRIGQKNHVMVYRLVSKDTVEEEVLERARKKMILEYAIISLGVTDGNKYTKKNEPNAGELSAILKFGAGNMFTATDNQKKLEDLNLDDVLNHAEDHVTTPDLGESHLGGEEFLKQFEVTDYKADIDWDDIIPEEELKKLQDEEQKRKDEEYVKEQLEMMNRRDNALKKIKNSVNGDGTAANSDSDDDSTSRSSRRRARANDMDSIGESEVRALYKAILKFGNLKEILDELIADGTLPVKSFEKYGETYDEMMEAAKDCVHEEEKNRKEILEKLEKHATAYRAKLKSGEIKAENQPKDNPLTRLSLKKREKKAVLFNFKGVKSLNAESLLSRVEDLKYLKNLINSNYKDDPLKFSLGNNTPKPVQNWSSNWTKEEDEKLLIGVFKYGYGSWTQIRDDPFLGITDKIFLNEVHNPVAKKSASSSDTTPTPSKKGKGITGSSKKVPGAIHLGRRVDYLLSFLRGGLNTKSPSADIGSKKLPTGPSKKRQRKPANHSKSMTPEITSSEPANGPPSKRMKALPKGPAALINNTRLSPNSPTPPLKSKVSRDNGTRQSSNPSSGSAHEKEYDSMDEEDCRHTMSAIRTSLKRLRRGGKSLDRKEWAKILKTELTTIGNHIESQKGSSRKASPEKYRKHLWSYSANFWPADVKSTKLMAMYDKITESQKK

Protein translocase subunit SecA (Escherichia coli (strain K12)), sequence (P10408 whole entry): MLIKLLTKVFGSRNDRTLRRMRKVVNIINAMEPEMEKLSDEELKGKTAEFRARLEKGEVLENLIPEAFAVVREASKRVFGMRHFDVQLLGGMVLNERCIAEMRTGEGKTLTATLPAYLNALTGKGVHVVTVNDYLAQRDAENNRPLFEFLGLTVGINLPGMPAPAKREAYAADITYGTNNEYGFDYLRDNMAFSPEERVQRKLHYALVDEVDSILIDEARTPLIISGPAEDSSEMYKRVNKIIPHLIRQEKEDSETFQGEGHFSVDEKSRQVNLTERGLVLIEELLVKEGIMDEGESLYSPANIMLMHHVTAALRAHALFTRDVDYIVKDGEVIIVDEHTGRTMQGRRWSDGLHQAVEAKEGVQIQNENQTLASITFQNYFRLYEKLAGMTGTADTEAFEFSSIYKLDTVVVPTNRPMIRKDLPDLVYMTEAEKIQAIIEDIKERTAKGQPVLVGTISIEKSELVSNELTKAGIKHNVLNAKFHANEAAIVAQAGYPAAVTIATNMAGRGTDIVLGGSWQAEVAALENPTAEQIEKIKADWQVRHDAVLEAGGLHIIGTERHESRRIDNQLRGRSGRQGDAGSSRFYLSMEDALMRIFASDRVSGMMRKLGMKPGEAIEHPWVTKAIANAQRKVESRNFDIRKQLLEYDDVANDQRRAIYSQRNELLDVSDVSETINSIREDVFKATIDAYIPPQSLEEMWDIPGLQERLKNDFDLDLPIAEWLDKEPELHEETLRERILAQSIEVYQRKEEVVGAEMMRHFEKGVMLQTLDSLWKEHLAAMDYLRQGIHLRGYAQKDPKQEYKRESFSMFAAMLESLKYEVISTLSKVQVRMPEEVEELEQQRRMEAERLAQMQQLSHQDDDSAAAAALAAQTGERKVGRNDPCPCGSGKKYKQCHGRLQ

| Compound | Percent Effect [1] [%] | Percent Effect [2] [%] | Percent Effect [3] [%] | Percent Effect [4] [%] | Percent Effect (Trypanosoma cruzi) [%] | Percent Effect [5] [%] | Percent Effect [6] [%] | Percent Effect (Homo sapiens) [%] | Percent Effect [7] [%] | Percent Effect [8] [%] | Percent Effect [9] [%] |
| --- | --- | --- | --- | --- | --- | --- | --- | --- | --- | --- | --- |
| CCc1nnc2n1CCN(C(=O)c1csc(-c3cnn(C)c3)n1)C2 | -4.14 | 12.5 | -3.73 | 15.8 | 4.96 | 8.39 | 15.1 | 0.753 | 3.16 | 7.69 | -5.68 |
| CCC(CC)c1cc(CNC(=O)N2CCOC(C)C2)on1 (configuration not stated) | -3.56 | -2.7 | -0.766 | -6.02 | -1.86 | 2.23 | -2.66 | 3.72 | 3.23 | 1.24 | 0.0369 |
| COCCOc1ccc(NC(=O)N2CCCC2c2ccncc2)cn1 (configuration not stated) | -2.75 | 0 | 2.9 | 5.29 | 2.64 | -1.47 | 12.8 | 11.5 | 1.91 | 0 | -22.2 |
| CN(Cc1ccco1)C[C@H]1OC[C@@H]2CCN(Cc3nccs3)C[C@@H]21 | -6.74 | 16 | -3.04 | -3.48 | 5.41 | -45 | 16.1 | 7.21 | 2.08 | 10 | -6.67 |
| CCn1cnnc1CNC(=O)N1CCN(c2cccs2)CC1 | -8.91 | 5.2 | -16.1 | 14.9 | 14.2 | 1.78 | 24.3 | 7.4 | 26.2 | 12.2 | -5.95 |
| Cc1nccn1C1CCCN(C(=O)c2ccc(N(C)C)nc2)C1 (configuration not stated) | -4.63 | 7.89 | -3.59 | 3.06 | 6.26 | -1.08 | 7.36 | 7.13 | 7.39 | 18.5 | -0.744 |
| O=C(C1CCC1)N1CCN(C(=O)c2cnccn2)[C@H]2CS(=O)(=O)C[C@H]21 | -0.271 | 13.5 | -3.89 | 16.5 | 7.34 | 0.476 | 9.65 | 3.49 | 4.76 | 17.1 | -3.81 |
| Cc1ccc(C(=O)N2CCN(Cc3nc(C(C)C)no3)CC2)c(=O)[nH]1 | -7.78 | 2.7 | -5.78 | 5.72 | -4.36 | -2.77 | -4.49 | 13.8 | 1.98 | 1.22 | 7.95 |
| Cc1cnn(CC2CCCN2C(=O)c2ccc3[nH]nnc3c2)c1 (configuration not stated) | -1.48 | 8.86 | -1.94 | -8.54 | 2.97 | -2.8 | 17.5 | 2.88 | 1.04 | 10.1 | -4.85 |
| CCc1nnc2n1CCN(Cc1csc(-c3cnn(C)c3)n1)C2 | -3.51 | 12.5 | -7.81 | 3.08 | -3.79 | -2.21 | 18.6 | -7.26 | 5.26 | 0 | 0.402 |
| Cc1noc(C(C)N2CCN(CC(=O)N3CCOCC3)CC2)n1 (configuration not stated) | -5.15 | 10.5 | -3.04 | -5.34 | 5.55 | -4.73 | -3.93 | -8.61 | 2.13 | 10.4 | -15.2 |
| Cc1cnccc1CN1C[C@@H](O)[C@H](Oc2cccc(F)c2)C1 | -3.16 | 1.35 | 10 | 2.32 | 3.36 | 0.696 | 4.37 | 16.3 | 0 | 1.3 | -22.9 |
| CC(C)OCCCN1CCCC(c2nc3ccccc3n2C(C)C)C1 (configuration not stated) | -2.17 | 13.5 | -7.28 | -1.96 | 3.32 | 32.9 | 15 | 22.4 | 9.9 | 13.4 | 6.88 |
| CCC(C)(NCC(=O)Nc1ccccc1)c1nc(C)cs1 (configuration not stated) | -2.41 | 2.7 | -4.26 | 30.5 | 2.05 | 18.6 | -0.772 | -24.9 | 1.07 | 6.17 | 2.11 |
| Oc1nc(N2CCOCC2)nc2c1CCN(Cc1cccnc1)CC2 | -4.93 | 6.76 | 7.05 | 1.25 | -1.98 | -3.48 | 5.15 | 3.87 | 4.3 | 11.7 | -8.38 |
| CC(OCC(F)(F)F)C(=O)N1CCCCC1 (configuration not stated) | -5.31 | 0 | -0.316 | -2.51 | -0.783 | -2.27 | -1.77 | 19.4 | 1.07 | 2.5 | 0.868 |
| Cc1cccc(NC(=O)CNC(=O)Cn2ncc(Cl)c(Cl)c2=O)c1C | -1.81 | 0 | 26 | 2.69 | -8.4 | 0 | 16.6 | 23.8 | 11.9 | -1.22 | 7.2 |
| CN(C)c1ccc(CCCNC(=O)Nc2ccc(C#N)cc2)cc1 | 1.86 | 8.11 | 2.26 | 11.1 | 3.86 | 11.4 | 15.7 | 72 | 5.82 | 14.6 | -5.31 |
| Cc1nc(C)n(CC2CN(c3ncccn3)Cc3nccn3C2)n1 (configuration not stated) | -6.81 | 8.11 | -2.43 | 1.67 | -3.42 | -2.73 | 6.44 | 2.81 | 2.15 | 11.1 | -2.96 |
| Cc1ncccc1CNCC1CCN(CC(O)c2ccccc2)CC1 (configuration not stated) | -5.43 | 13.9 | -5.86 | 1.69 | -0.308 | -1.07 | 15.3 | 3.05 | 6.25 | 17.7 | -29.1 |
| COC(=O)c1cccn1C1CCN(C(=O)c2cc(F)ccc2F)CC1 | -4.16 | 13 | 1.19 | 0.495 | 4.87 | -6.76 | 3.04 | 19.8 | 5.83 | 14.6 | -9.49 |
| Cc1cc(N2CCC(N(C)C(=O)c3ccccc3)CC2)nc(C)n1 | -2.59 | 19.2 | 2.37 | 4.5 | 5.09 | 10.4 | 11.4 | 29.3 | 7.53 | 17.5 | -8.12 |
